Source: PubChem BioAssay (NCI)
About 83,000 compounds went through this panel and 20% of them were active in at least one assay; those are over-represented in the sample as a whole.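 Cell lines were cultured in 96-well plates, exposed to a single compound concentration, and assessed for percent growth 48 hours later.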 A number with no mark means an inactive call. Activity calls are given as the source filed them. How the source made its calls: active means growth percent below 10; inactive means the rest.

Tests used:
Assay in all cases: NCI-60 one-dose screen, 48 h (100 = growth as untreated, 0 = no growth, -100 = all killed)
Settings in all cases: 10 µM unless noted
[1] = test system: NCI-H23 lung
[2] = test system: NCI-H226 lung
[3] = test system: NCI-H322M lung
[4] = test system: HOP-62 NSCLC
[5] = test system: NCI-H460 lung
[6] = test system: HOP-92 NSCLC
[7] = test system: NCI-H522 lung
[8] = test system: A549/ATCC NSCLC
[9] = test system: 786-0 renal
[10] = test system: COLO 205 colon

Structure (SMILES): Oc1ccc(C#CCOc2ccccc2)cc1CNCCN(Cc1ccccn1)Cc1ccccn1
- growth [1]: 16.7%
- growth [2]: 8.23% (active)
- growth [3]: 13.6%
- growth [4]: 13.3%
- growth [5]: 5.58% (active)
- growth [6]: 42.5%
- growth [7]: 9.5% (active)
- growth [8]: 8.12% (active)
- growth [9]: 5.55% (active)
- growth [10]: 13%

Structure (SMILES): CCOC(=O)c1cn2ncnc(Oc3ccc(NC(=O)NCCN(C)C)c(Cl)c3)c2c1C
- growth [1]: 75.5%
- growth [2]: 93.2%
- growth [3]: 90.5%
- growth [4]: 95.3%
- growth [5]: 103%
- growth [6]: 44.8%
- growth [7]: 87.9%
- growth [8]: 92.4%
- growth [9]: 76.1%
- growth [10]: 55.9%

Structure (SMILES): CCOC(=O)c1cn2ncnc(Oc3ccc(NC(=O)NCCN(CC)CC)c(Cl)c3)c2c1C
- growth [1]: 76.6%
- growth [2]: 91.5%
- growth [3]: 98.7%
- growth [4]: 84.2%
- growth [5]: 104%
- growth [6]: 41.5%
- growth [7]: 72.9%
- growth [8]: 91.5%
- growth [9]: 72%
- growth [10]: 57.2%

Structure (SMILES): C#Cc1cccc(NC(=O)Nc2ccccc2NC(=O)CCl)c1
- growth [1]: -52.2% [8.25 µM] (active)
- growth [2]: -56.2% [8.25 µM] (active)
- growth [3]: 91% [8.25 µM]
- growth [4]: -34.8% [8.25 µM] (active)
- growth [5]: -24.4% [8.25 µM] (active)
- growth [6]: -30.6% [8.25 µM] (active)
- growth [7]: -58.6% [8.25 µM] (active)
- growth [8]: 10% [8.25 µM]
- growth [9]: -63.2% [8.25 µM] (active)
- growth [10]: -49.3% [8.25 µM] (active)

Structure (SMILES): COc1nc2ccc(C)cc2cc1-c1nc2c(cnn2-c2ccc(Br)cc2)c(=O)[nH]1
- growth [1]: 44.9%
- growth [2]: 57.5%
- growth [3]: 72.7%
- growth [4]: 45.5%
- growth [5]: 27.1%
- growth [6]: 51.6%
- growth [7]: 3.48% (active)
- growth [8]: 57.7%
- growth [9]: 41.5%
- growth [10]: 74.2%

Structure (SMILES): COc1ccc(-c2c(C(=O)NS(C)(=O)=O)n(Cc3cccc(C(F)(F)F)c3)c3ccccc23)cc1
- growth [1]: 97.4%
- growth [2]: 82.1%
- growth [3]: 94.5%
- growth [4]: 89.4%
- growth [5]: 89.7%
- growth [6]: 62.2%
- growth [7]: 80.8%
- growth [8]: 88.8%
- growth [9]: 95.3%
- growth [10]: 105%

Structure (SMILES): COc1ccc(/C=C2\Oc3cc(OCCN4CCC(Cc5ccccc5)CC4)ccc3C2=O)cc1OC
- growth [1]: 68.6%
- growth [2]: 69.6%
- growth [3]: 96.2%
- growth [4]: 78.6%
- growth [5]: 66.5%
- growth [6]: 47.7%
- growth [7]: 78.2%
- growth [8]: 86.7%
- growth [9]: 78.4%
- growth [10]: 19.1%

Structure (SMILES): COc1ccc(/C=C(\C#N)n2nnc3c(F)cccc32)cc1
- growth [1]: 18%
- growth [2]: 45%
- growth [3]: 37.9%
- growth [4]: 28.7%
- growth [5]: 2.99% (active)
- growth [6]: 21.4%
- growth [7]: 11.6%
- growth [8]: 35.6%
- growth [9]: 15.9%
- growth [10]: -6.97% (active)

Structure (SMILES): COc1cccc(-c2nc(-c3ccc(NC(=O)C(C)C)cc3)[nH]c2-c2ccnc(Br)c2)c1
- growth [1]: 51.3%
- growth [2]: 43.5%
- growth [3]: 43.7%
- growth [4]: 24.1%
- growth [5]: 31.8%
- growth [6]: 43.4%
- growth [7]: 19.5%
- growth [8]: 38.8%
- growth [9]: -14.1% (active)
- growth [10]: 30.1%

Structure (SMILES): Fc1cc2c(cc1Cl)N(c1ncnc3ccc(-c4cnc5cnccn45)cc13)CC2
- growth [1]: 83%
- growth [2]: 92.8%
- growth [3]: 80.7%
- growth [4]: 78.1%
- growth [5]: 98.9%
- growth [6]: 87.4%
- growth [7]: 82.6%
- growth [8]: 86.8%
- growth [9]: 81.1%
- growth [10]: 121%

Structure (SMILES): CCC(=O)Nc1ccc(-c2nc(-c3cccc(OC)c3)c(-c3ccnc(Br)c3)[nH]2)cc1
- growth [1]: 76.9%
- growth [2]: 55.1%
- growth [3]: 67.4%
- growth [4]: 75.3%
- growth [5]: 49.4%
- growth [6]: 61.4%
- growth [7]: 56.9%
- growth [8]: 60.9%
- growth [9]: 40.8%
- growth [10]: 71.2%

Structure (SMILES): Cc1ccc(C(C)C)cc1C(=O)C[n+]1ccccc1
- growth [1]: 113%
- growth [2]: 105%
- growth [3]: 96.8%
- growth [4]: 91.6%
- growth [5]: 109%
- growth [6]: 100%
- growth [7]: 81.7%
- growth [8]: 101%
- growth [9]: 96.4%
- growth [10]: 112%

Structure (SMILES): Cn1cc(-c2cc3ncnc(Nc4ccc(CC(=O)Nc5cc(C(C)(C)C)on5)cc4)c3s2)cn1
- growth [1]: 50.2%
- growth [2]: 26%
- growth [3]: 32.9%
- growth [4]: 58.1%
- growth [5]: 28.4%
- growth [6]: 35.8%
- growth [7]: 36.3%
- growth [8]: 21.6%
- growth [9]: 36%
- growth [10]: 24.7%

Structure (SMILES): COc1c(B(O)O)cc(C)cc1-c1nc2ccc3[nH]ncc3c2c2c1CCCC2
- growth [1]: 70.9%
- growth [2]: 73.7%
- growth [3]: 106%
- growth [4]: 43%
- growth [5]: 31.4%
- growth [6]: 53.8%
- growth [7]: 37.3%
- growth [8]: 52.7%
- growth [9]: 48.3%
- growth [10]: 19.6%

Structure (SMILES): c1cc2nc(-c3cn[nH]c3)c3c(c2cc1-c1cn[nH]c1)C1CCC3C1 (stereo not given)
- growth [1]: 53%
- growth [2]: 39.5%
- growth [3]: 75%
- growth [4]: 47.8%
- growth [5]: 54%
- growth [6]: 28%
- growth [7]: 75.1%
- growth [8]: 74%
- growth [9]: 81.5%
- growth [10]: 90.5%

Structure (SMILES): N/C(=N\c1nc2ccccc2s1)NC(=O)Nc1cccc2ccccc12
- growth [1]: 29.6%
- growth [2]: 66.8%
- growth [3]: 41.8%
- growth [4]: 34.5%
- growth [5]: 10.7%
- growth [6]: 48.4%
- growth [7]: 5.26% (active)
- growth [8]: 27.7%
- growth [9]: 34.5%
- growth [10]: 3.54% (active)

Structure (SMILES): CCOC(=O)c1sc2ncc(-c3ccc(C)cc3)n2c1C
- growth [1]: 83%
- growth [2]: 78.2%
- growth [3]: 92.6%
- growth [4]: 87.9%
- growth [5]: 101%
- growth [6]: 83.9%
- growth [7]: 86.2%
- growth [8]: 97.3%
- growth [9]: 106%
- growth [10]: 99.7%

Structure (SMILES): CCOC(=O)Cn1c(C)c(/C=N/NC(=O)c2cc3c(ccc4ccccc43)o2)c2ccccc21
- growth [1]: 27.7%
- growth [2]: 19.4%
- growth [3]: 41.5%
- growth [4]: 26.5%
- growth [5]: 5.99% (active)
- growth [6]: 60.5%
- growth [7]: -25.5% (active)
- growth [8]: 21.8%
- growth [9]: 20.7%
- growth [10]: -39.9% (active)

Structure (SMILES): Cc1ccc(C(=O)NN2C(=O)CSC2c2ccc(Cl)cc2)cn1 (stereo not given)
- growth [1]: 84.1%
- growth [2]: 82.4%
- growth [3]: 119%
- growth [4]: 82.2%
- growth [5]: 101%
- growth [6]: 71.1%
- growth [7]: 84.3%
- growth [8]: 100%
- growth [9]: 107%
- growth [10]: 105%

Structure (SMILES): COc1cc(CNS(=O)(=O)c2ccc(C)cc2)ccc1OCc1cn(-c2ccccc2)nn1
- growth [1]: 83%
- growth [2]: 81.5%
- growth [3]: 92.8%
- growth [4]: 97%
- growth [5]: 97.1%
- growth [6]: 68.4%
- growth [7]: 76.5%
- growth [8]: 90.7%
- growth [9]: 95.2%
- growth [10]: 108%

Structure (SMILES): Cc1ccc(C(=O)NCCNc2nccc(-c3c(-c4cccc(F)c4)nc4sccn34)n2)cc1
- growth [1]: 70.5%
- growth [2]: 36.4%
- growth [3]: 64.8%
- growth [4]: 86.1%
- growth [5]: 34.8%
- growth [6]: 74.8%
- growth [7]: 72.2%
- growth [8]: 31.2%
- growth [9]: 60.8%
- growth [10]: 27.6%

Structure (SMILES): COc1ccc(C2=Nn3c(nnc3-c3cc(Cl)cc(Cl)c3Cl)SC2)cc1
- growth [1]: 3.14% (active)
- growth [2]: 64.8%
- growth [3]: 36.4%
- growth [4]: -2.41% (active)
- growth [5]: -18.9% (active)
- growth [6]: 22.3%
- growth [7]: -17.8% (active)
- growth [8]: 21.9%
- growth [9]: 6.36% (active)
- growth [10]: -34.4% (active)

Structure (SMILES): CC1(C)C2CC1C1(/C=N/NC(N)=S)C(C2)C(C#N)(C#N)C1(C#N)C#N (stereo not given)
- growth [1]: 89.4%
- growth [2]: 109%
- growth [3]: 98%
- growth [4]: 108%
- growth [5]: 98.9%
- growth [6]: 55.5%
- growth [7]: -60.7% (active)
- growth [8]: 96.4%
- growth [9]: 81.7%
- growth [10]: 65.4%

Structure (SMILES): COC(=O)CCC/C=C\C[C@H]1C=CC(=O)/C1=C/C[C@@H](O)CCc1cccc(C(F)(F)F)c1
- growth [1]: -13.7% (active)
- growth [2]: -48.4% (active)
- growth [3]: -14.3% (active)
- growth [4]: -47.3% (active)
- growth [5]: -41.8% (active)
- growth [6]: -37.1% (active)
- growth [7]: -75.1% (active)
- growth [8]: -24.2% (active)
- growth [9]: -61.1% (active)
- growth [10]: -49.3% (active)

Structure (SMILES): O=C(CS(=O)c1oc(-c2cccs2)nc1S(=O)(=O)c1ccc(Br)cc1)c1ccccc1 (stereo not given)
- growth [1]: 92.6%
- growth [2]: 80.8%
- growth [3]: 97.7%
- growth [4]: 84.6%
- growth [5]: 93.6%
- growth [6]: 76%
- growth [7]: 81.4%
- growth [8]: 96.6%
- growth [9]: 98.7%
- growth [10]: 106%

Structure (SMILES): COc1ccc2c(c1)nc(NNC(=O)c1cnccn1)c1cccn12
- growth [1]: 33.4%
- growth [2]: 39.3%
- growth [3]: 28.5%
- growth [4]: 28.6%
- growth [5]: 7.94% (active)
- growth [6]: 64.3%
- growth [7]: 9.5% (active)
- growth [8]: 24.6%
- growth [9]: 26.1%
- growth [10]: 7.24% (active)
